Screening results as filed in PubChem BioAssay.
Rows were chosen to be rich in hits. Some 11% of all compounds tested hit in one or more screens of this group.
HCV inh: blocks hepatitis C virus. 3.4% of 340,000 active. Potency, µM (doses to about 41.8 µM), for inactives: at the top dose activity change, negative = inhibition, most hits filed as inhibitors. Huh7.5.1 HCVcc-Cre infection, luciferase reporter, 44 h. AID 651820
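Infectious HCV cell culture screen: compound-treated cells (1,000/well, pre-plated 4 h) are infected with HCVcc-Cre at roughly 0.5 moi and grown 44 h. Infection is quantified by luciferase signal after 15 min substrate incubation at room temperature.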
AMA1-RON2 inh: disrupts binding of P. falciparum AMA1 to RON2. AlphaScreen AMA1-biotinylated RON2 peptide binding. Potency, µM (top dose mostly 58.2 µM), for the others: at the highest dose activity change, negative = inhibition, hits mostly inhibitors. 0.2% of 360,000 active. AID 720542;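 further: 0% = vehicle wells and -100% = peptide control; nearly all actives have a fitted effect of over 45% in size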
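AMA1 (3D7) with his tag at 25 nM final met compounds first, then biotinylated RON2 peptide at 25 nM; detection used donor plus acceptor beads, 10 µg/mL apiece, read by AlphaScreen after 30 min at room temperature.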
AmpC inh detg: blocks E. coli AmpC beta-lactamase in detergent assay | 0.041% of 370,000 active | AmpC hydrolysis of nitrocefin, absorbance 480 nm, 0.01% Triton | Potency, µM (top dose mostly 114 µM), without a hit: at the highest dose activity change, negative = inhibition, hits mostly inhibitors | P00811;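 further: 0% = no-compound wells and -100% = no-enzyme wells; nearly all actives have a fitted effect of over 25% in size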
Target sequence (P00811 whole entry, looked up): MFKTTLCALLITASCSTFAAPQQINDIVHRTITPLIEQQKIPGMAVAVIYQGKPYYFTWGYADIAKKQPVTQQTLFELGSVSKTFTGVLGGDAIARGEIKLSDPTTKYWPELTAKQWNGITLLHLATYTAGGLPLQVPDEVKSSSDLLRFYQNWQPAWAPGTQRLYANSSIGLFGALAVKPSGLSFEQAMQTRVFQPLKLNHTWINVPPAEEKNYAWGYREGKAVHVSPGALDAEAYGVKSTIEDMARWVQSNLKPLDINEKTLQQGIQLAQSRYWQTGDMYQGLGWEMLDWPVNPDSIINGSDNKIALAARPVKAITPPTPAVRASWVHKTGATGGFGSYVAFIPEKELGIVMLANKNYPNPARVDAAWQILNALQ
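AmpC (5.3 nM in the dispensed reagent) in 20 mM phosphate pH 7.0 with 0.01% (detergent screen) or 0.0001% Triton X-100 was preincubated with compounds for 15 min at room temperature. Nitrocefin was then added from an 800 uM solution, and hydrolysis was followed at 480 nm.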
Pf growth 48h: P. falciparum growth inhibition at 48 hours (one generation). AID 504832. Potency, µM (titrated, usually from 28.7 µM), without a hit: top-dose activity change, negative = inhibition, actives largely listed as inhibitors. 5.9% of 310,000 active. P. falciparum luciferase growth in erythrocytes, 48 h
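Luminescence readout; reporter = integrated firefly luciferase in P. falciparum. RBC culture at 2% hematocrit, 0.1% parasitemia final, 37 C/5% CO2; decreased signal taken as growth inhibition.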
Pf growth 96h: P. falciparum growth inhibition at 96 hour, primary screen for plastid delayed-death inhibitors. P. falciparum luciferase reporter growth, 96 h. Potency, µM (titrated, usually from 28.7 µM), without a hit: at the top dose activity change, negative = inhibition, actives largely listed as inhibitors. 6.9% of 320,000 active. AID 504834
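96 h incubation, 37 C, 5% CO2, of luciferase-reporter P. falciparum-infected RBCs (2% hematocrit, 0.05% parasitemia final) with test compounds; endpoint luminescence.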
AmpC no deterg: inhibitors of E. coli AmpC beta-lactamase without detergent; AID 485341; AmpC nitrocefin hydrolysis, absorbance 480 nm, 0.0001% Triton; Potency, µM (series often up to 57.1 µM), inactives show top-dose activity change, negative = inhibition, usual class: inhibitors; P00811; 0.52% of 330,000 active;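 further: plate controls were no compound for no effect and no enzyme for full effect; nearly all actives have a fitted effect of over 20% in size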
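20 mM phosphate pH 7.0 + 0.01% (detergent screen) or 0.0001% Triton X-100; 5.3 nM AmpC reagent; cpd preinc 15 min RT; nitrocefin (800 uM stock) to start; A480 q20 s × 4 min; Activity was normalised to no-enzyme and no-compound control wells.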
Active calls of the source: *; ? = inconclusive; nt = not tested or not shown; [ ] = dose if it differs, or a comment. The call rests on the fitted dose curve; in most records, active means well fitted curve in the direction sought with a large enough effect; inconclusive means small, poorly fitted or top-dose-only effect, or another doubt; inactive means no such curve, though single readings can be large; an effect the other way counts as inactive or inconclusive. Unless noted, on the % scale 0 is the no-effect control and ±100 the full control effect; potency means the concentration at half of the fitted maximal effect.

SMILES	HCV inh	AMA1-RON2 inh	AmpC inh detg	Pf growth 48h	Pf growth 96h	AmpC no deterg
COCc1cc([C@@H]2C[C@H]3CN(c4ccccc4)C(=O)[C@]34CCCN24)ccc1OC	8%	10%	0%	10µM*	?	35%
COc1cc(/C=N/N=C(N)N)ccc1OCc1ccc(Cl)cc1	13µM*	-15%	2%	?	-3%	-36%
Cc1ccc(COC(=O)c2cc(S(=O)(=O)N3CCCCC3)ccc2N2CCOCC2)cc1	?	-5%	-18%	9.3µM*	?	53%
F/C(COc1ccc2c(c1)[nH]c1ccccc12)=C1/CN2CCC1CC2	nt	nt	nt	?	11µM*	nt
Cc1ccc(/C=N/n2c(C)cc(C)c(C#N)c2=O)cc1	-10%	31%	-7%	15µM*	15µM*	-24%
Cc1ccccc1OC(=O)CSc1nnc(-c2cccs2)o1	nt	nt	7%	nt	nt	nt
Cn1c(=O)c2c(nc(CN3CCc4ccccc4C3)n2Cc2ccccc2)n(C)c1=O	13µM*	-3%	-2%	13µM*	12µM*	100%
COc1ccc(-c2cc(=O)oc3cc4occ(C)c4cc23)cc1	9%	32%	-15%	?	0.83µM*	-22%
Cc1cc(/C=C(\C#N)C(=O)NCC2CCCO2)c(C)n1-c1ccc(Cl)cc1 (centres undefined)	?	-28%	5%	10µM*	10µM*	111%
COc1cccc(/C=N/Nc2ccc([N+](=O)[O-])cn2)c1O	1.1µM*	55%	-1%	?	?	-24%
COc1cccc(Nc2nc3cc(Cl)c(Cl)cc3nc2-n2nc(C)cc2C)c1	nt	nt	21%	nt	nt	nt
Cc1cccc(NC(=O)CS(=O)(=O)c2cccc3nsnc23)c1	nt	nt	1%	nt	nt	nt
Cc1ccc(NC(=O)c2cc(C)nc3ccccc23)cc1	-30%	-1%	3%	0%	?	21%
O=C(COc1ccccc1)Nc1ccccc1N1CCN(c2ccc(F)cc2)CC1	16%	-13%	-19%	-3%	-21%	-40%
CN(c1ccccc1)S(=O)(=O)c1cccc(NC(=O)COc2cccc([N+](=O)[O-])c2)c1	?	-2%[11.6 µM]	9%	13µM*	-19%	-21%
C=CCSC1=N/C(=C\c2ccc3c(c2)OCO3)C(=O)S1	-12%	15%	-4%	-2%	0.41µM*	-38%
COc1cc2c(cc1OC)C1CC(=O)C(CC(C)C)CN1CC2 (centres undefined)	nt	-4%	-7%	0%	-10%	12%
CCOC(=O)c1c(S(=O)(=O)N2CCCC(C(=O)N3CCN(c4ccc(F)cc4)CC3)C2)c(C)n(C)c1C (centres undefined)	nt	nt	-4%	nt	nt	nt
CCOc1ccc(N2C(=O)CC(NCCNc3ccc([N+](=O)[O-])cn3)C2=O)cc1 (centres undefined)	4%	16%	-6%	3%	0.83µM*	5%
O=C(NCCc1ccccc1)c1ccc(Cn2c(SCc3cccc(F)c3)nc3cccnc32)cc1	nt	nt	-24%	9.3µM*	3.3µM*	-8%
CC(C)c1nc2sc3c(N4CCCCC4)ncnc3c2c2c1CCCC2	nt	nt	21%	nt	nt	nt
COc1cccc(/C=N/n2cnc3cc(C)c(C)cc32)c1OC	?	-20%	0%	-14%	2%	148%
Clc1ccc(CSc2nnc(-c3ccccn3)n2Cc2ccco2)c(Cl)c1	?	21%	-1%	?	15µM*	-2%
COc1ccc(N2CCCn3c2nc2c3c(=O)n(Cc3ccc(C)cc3)c(=O)n2C)c(OC)c1	?	7%	16%	9.3µM*	0%	82%
Cn1c(=O)n(C/C=C/c2ccccc2)c(=O)c2c1nc1n2CCN1c1ccc(F)cc1	nt	nt	20%	nt	nt	nt
SMILES	HCV inh	AMA1-RON2 inh	AmpC inh detg	Pf growth 48h	Pf growth 96h	AmpC no deterg
O=C(NC1CCCCC1)N(Cc1ccc(F)cc1)Cc1nc2ccccc2c(=O)[nH]1	-7%	16%	?	10µM*	38%	-12%
CC(=O)N1CCc2cc(Br)cc(S(=O)(=O)NCc3ccc(Cl)cc3)c21	14%	-8%	0%	-6%	-7%	-49%
CCOC(=O)C1=C(C)N(CCCC(=O)O)C(=O)NC1c1ccc([N+](=O)[O-])cc1 (centres undefined)	-14%[8.37 µM]	11%	?	-16%	?	-28%
Cc1cc(=O)[nH]c(N/N=C/c2c(C)nn(-c3ccccc3)c2Cl)n1	-23%	42%	1%	4.7µM*	8.3µM*	-11%
CCOc1ccccc1-c1nc(-c2cc3ccccc3nc2OC)no1	11µM*	3%	-17%	0%	?	10%
CCOc1ccc(S(=O)(=O)N(CC)CC(=O)NCc2cccnc2)cc1	7%	-18%	-8%	8%	12µM*	19%
CCOC(=O)c1sc2nc(SCC(=O)N(CC)CC)n(CCCN3CCCC3=O)c(=O)c2c1C	-8%	-12%	-6%	2.1µM*	-92%	221%
CCOC(=O)c1scc(-c2ccc(C)cc2)c1S(=O)(=O)N1CCN(c2ccccc2F)CC1	nt	nt	0%	nt	nt	nt
COc1ccc2c(c1OC)C(=O)N1c3ccccc3C(=O)N(c3ccccc3)C21 (centres undefined)	?	1%	-9%	13µM*	10µM*	-6%
O=C(NNC(=O)c1cccs1)c1ccc(Cl)c(Cl)c1	0%	8%	-3%	25%	?	-19%
Cc1ccc(NC(=O)COCc2cc(-c3cccs3)on2)cc1Cl	nt	nt	4%	nt	nt	nt
CC(C)(C)OC(=O)NCc1ccc(CNC(=O)c2[nH]cnc2C(=O)N[C@@H](Cc2ccccc2)C(=O)OCc2ccccc2)cc1	-12%	133%	-14%	?	3.3µM*	48%
COc1ccc(CN2C(=S)NC(C)(C)CC2(C)O)cc1 (centres undefined)	3%	5%[11.6 µM]	2%	-5%	-11%	-10%
O=C(NCc1ccccc1Cl)C1CCCN(C(=O)c2cnn(-c3ccccc3)c2-n2cccc2)C1 (centres undefined)	nt	nt	-2%	nt	nt	nt
